SMILES strings stand for the structures. Hit rate of the full screen: of about 2,300 compounds, about 330 (14%) showed activity. The list is a sample of the results. Unmarked numbers belong to inactive results.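 Rule for the calls: active = median modified Z-score above 1.96; inactive = 1.96 or below.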

This assay relates to HepG2 Srxn1-GFP reporter cells (+30 nM CDDO-Me). Description: Srxn1-GFP intensity median modified Z-score relative to plate median; higher = stronger NRF2 / oxidative stress reporter activation, active = hit call of the paper. Particulars: 10 µM; exposure time: 24h. Summed up:
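HepG2 Srxn1-GFP BAC reporter cells (20,000 per well, 96-well plates) were co-exposed to an NRF2 activator at 30 nM and compound at 10 μM (≤0.1% DMSO) for 24 h in three replicate plates. After formaldehyde fixation and Hoechst staining, confocal images were analysed per cell for cytoplasmic GFP, excluding images with under 100 cells. The value is the median over replicates of the per-plate modified Z-score of GFP intensity. Scaling used 1.4826 × median absolute deviation.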
On to `Oc1ccc(Cl)c2cccnc12` [euspeclibcmpd72], for which the “Srxn1-GFP intensity median modified Z-score” value was -1.02.

Turning to `CC(C=CC1(O)C(C)=CC(=O)CC1(C)C)=CC(=O)O` (stereo not drawn) [euspeclibcmpd1542], the “Srxn1-GFP intensity median modified Z-score” value was 0.012.

With `COC1CC2CCC(C)C(O)(O2)C(=O)C(=O)N2CCCCC2C(=O)OC(C(C)CC2CCC(O)C(OC)C2)CC(=O)/C(C)=C/C(C)C(O)C(OC)C(=O)C(C)CC(C)/C=C/C=C/C=C/1C` (centres undefined) [euspeclibcmpd645], the “Srxn1-GFP intensity median modified Z-score” value was 2.8 (active).

For `CCCCOc1ccc(OCCCN2CCOCC2)cc1` [euspeclibcmpd396], the “Srxn1-GFP intensity median modified Z-score” value is 2.42 (active).

For `CON=C1CN(c2nc3c(cc2F)c(=O)c(C(=O)O)cn3C2CC2)CC1CN` (centres undefined) [euspeclibcmpd871], the “Srxn1-GFP intensity median modified Z-score” value was -0.00523.

Turning to `C=CCSCC=C` [euspeclibcmpd1525], the “Srxn1-GFP intensity median modified Z-score” value is 2.8 (active).

Consider `NC(=O)C1CC2CCCCC2N1c1cc(Cl)c(C(F)(F)F)cc1[N+](=O)[O-]` (centres undefined), for which the “Srxn1-GFP intensity median modified Z-score” value was 0.587.

Consider `C=C(C)[C@@H]1CC[C@]2(CO)CC[C@]3(C)[C@H](CCC4[C@@]5(C)CC[C@H](O)C(C)(C)C5CC[C@]43C)C12` (some centres undefined) [euspeclibcmpd1538], for which the “Srxn1-GFP intensity median modified Z-score” value was 10.7 (active).

Turning to `CN(C)CCC=C1c2ccccc2CCc2ccccc21` [euspeclibcmpd21], the “Srxn1-GFP intensity median modified Z-score” value is 0.287.

As for `C=CC[S+]([O-])CC(N)C(=O)O` (centres undefined) [euspeclibcmpd2346], the “Srxn1-GFP intensity median modified Z-score” value was -0.228.

As for `COc1cc2occ(-c3ccc(OC)c(OC)c3OC)c(=O)c2cc1OC` [euspeclibcmpd2240], the “Srxn1-GFP intensity median modified Z-score” value is 0.129.

Consider `CC1(C)OC2CC3C4CC(F)=C5CC(=O)CCC5(C)C4C(O)CC3(C)C2(C(=O)CO)O1` (centres undefined) [euspeclibcmpd1953], for which the “Srxn1-GFP intensity median modified Z-score” value was -0.815.

Consider `N#CCSc1nnc(-c2ccc(Br)cc2)n1C1CCCCC1`, for which the “Srxn1-GFP intensity median modified Z-score” value was 1.88.

For the compound `COc1ccc(CC(=O)c2ccc(O)cc2O)cc1` [euspeclibcmpd1699], the “Srxn1-GFP intensity median modified Z-score” value is 1.77.

With `CCC(=O)c1c(O)cc(O)cc1O` [euspeclibcmpd1034], the “Srxn1-GFP intensity median modified Z-score” value is 0.366.

As to `O=C(O)CCNC(=O)c1ccc(N=Nc2ccc(O)c(C(=O)O)c2)cc1` [euspeclibcmpd2245], the “Srxn1-GFP intensity median modified Z-score” value was -0.361.

For the compound `COc1ccc(C(=O)NCc2ccc(OCCN(C)C)cc2)cc1OC` [euspeclibcmpd1095], the “Srxn1-GFP intensity median modified Z-score” value was 0.331.

Take `COc1cc(C=CC(=O)CC(=O)C=Cc2ccc(O)c(OC)c2)ccc1O` [euspeclibcmpd1307]: the “Srxn1-GFP intensity median modified Z-score” value is 23.5 (active).

Turning to `COc1cc(O)c2c(=O)cc(C)oc2c1CC=C(C)C` [euspeclibcmpd1598], the “Srxn1-GFP intensity median modified Z-score” value is 2.54 (active).

For the compound `COC(=O)c1c(OC)cc2c(c1C)Oc1c(Cl)c(O)c(Cl)c(C)c1C(=O)O2` [euspeclibcmpd1672], the “Srxn1-GFP intensity median modified Z-score” value was 0.324.

For the compound `COc1cc([C@@H]2c3cc4c(cc3C(O[C@@H]3O[C@@H]5CO[C@@H](c6cccs6)OC5[C@H](O)[C@H]3O)C3COC(=O)C32)OCO4)cc(OC)c1O` (stereo partly drawn) [euspeclibcmpd647], the “Srxn1-GFP intensity median modified Z-score” value is 8.51 (active).

With `CCO[C@@]1(C)C[C@H]1NC(=O)N[C@@H]1C[C@@H]1C(F)F`, the “Srxn1-GFP intensity median modified Z-score” value is 0.985.

In the case of `COc1ccc(C(C)C(=O)c2ccc(O)cc2O)cc1` (centres undefined) [euspeclibcmpd1599], the “Srxn1-GFP intensity median modified Z-score” value is 3.33 (active).

As to `Cc1nc(COP(=O)(O)O)cc2c1[O][Mn][O]c1c(cc(COP(=O)(O)O)nc1C)CN(CC(=O)O)CCN(CC(=O)O)C2` [euspeclibcmpd2441], the “Srxn1-GFP intensity median modified Z-score” value is 1.06.

Regarding `O=c1[nH]c(=O)n([C@H]2C[C@H](O)C(CO)O2)cc1I` (some centres undefined) [euspeclibcmpd2208], the “Srxn1-GFP intensity median modified Z-score” value is 0.

Take `CC(C)(O)c1ccccc1CC[C@@H](SCC1(CC(=O)O)CC1)c1cccc(/C=C/c2ccc3ccc(Cl)cc3n2)c1` [euspeclibcmpd2362]: the “Srxn1-GFP intensity median modified Z-score” value is 8.32 (active).

Turning to `CCOC(=O)NN=c1[nH]ncc2ccccc12` [euspeclibcmpd1066], the “Srxn1-GFP intensity median modified Z-score” value was 0.23.

For `CC(C)C(=O)Nc1ccc([N+](=O)[O-])c(C(F)(F)F)c1` [euspeclibcmpd362], the “Srxn1-GFP intensity median modified Z-score” value is 3.07 (active).

Take `COc1c(C/C=C(\C)CCC(=O)OCCN2CCOCC2)c(O)c2c(O)occ2c1C` [euspeclibcmpd688]: the “Srxn1-GFP intensity median modified Z-score” value is 5.22 (active).

As to `CCc1ccc(CCOc2ccc(Cc3sc(=O)[nH]c3O)cc2)nc1` [euspeclibcmpd684], the “Srxn1-GFP intensity median modified Z-score” value is -0.309.

As for `CCC(C)C(=N)C1NC(C(=O)NC(CC(C)C)C(=O)NC(CCC(=O)O)C(=O)NC(C(=O)NCCCCC2NC(=O)C(CC(N)=O)NC(=O)C(CC(=O)O)NC(=O)C(Cc3c[nH]cn3)NC(=O)C(Cc3ccccc3)NC(=O)C(C(C)CC)NC(=O)C(CCCN)NC2=O)C(C)CC)CS1` (centres undefined) [euspeclibcmpd30], the “Srxn1-GFP intensity median modified Z-score” value was -0.458.

For the compound `CN1C(C(=O)N=c2cccc[nH]2)C(=O)c2sccc2S1(=O)=O` (centres undefined) [euspeclibcmpd536], the “Srxn1-GFP intensity median modified Z-score” value is -0.404.

Regarding `Cc1cc(-c2ccccc2)n[nH]c1=NCCN1CCOCC1` [euspeclibcmpd383], the “Srxn1-GFP intensity median modified Z-score” value is 1.08.

For the compound `O=C(O)/C=C/C=C/c1ccccc1` [euspeclibcmpd1620], the “Srxn1-GFP intensity median modified Z-score” value was -0.147.

As for `COc1ccc2c(c1)O[C@@H]1COc3cc(OC)c(OC)cc3C1C2=O` (some centres undefined) [euspeclibcmpd1700], the “Srxn1-GFP intensity median modified Z-score” value is 22.8 (active).

For `CCCCC/C=C/CCC(=O)N[C@H]1[C@H](Oc2c3cc4cc2Oc2ccc(cc2Cl)[C@@H](O[C@@H]2O[C@H](CO)[C@@H](O)[C@H](O)[C@H]2NC(C)=O)c2[nH]c(O)c(c5ccc(O)c(c5)c5c(OC6O[C@H](CO)[C@@H](O)[C@H](O)[C@@H]6O)cc(O)cc5c(=C(O)O)[nH]c2O)NC(=O)[C@@H]4NC(=O)[C@H]2NC(=O)C(Cc4ccc(c(Cl)c4)O3)NC(=O)[C@H](N)c3ccc(O)c(c3)Oc3cc(O)cc2c3)O[C@H](CO)[C@@H](O)[C@@H]1O` (some centres undefined) [euspeclibcmpd852], the “Srxn1-GFP intensity median modified Z-score” value is -0.162.

`CC(=O)S[C@@H]1C=C2CC(=O)CC[C@]2(C)[C@H]2CC[C@@]3(C)[C@@H](CC[C@@]34CCC(=O)O4)C12` (some centres undefined) [euspeclibcmpd269]: the “Srxn1-GFP intensity median modified Z-score” value was -0.784.

In the case of `CC1=C(C(=O)O)N2C(=O)[C@@H](NC(=O)C(N)c3ccc(O)cc3)[C@H]2SC1` (some centres undefined) [euspeclibcmpd47], the “Srxn1-GFP intensity median modified Z-score” value is 0.774.

Consider `C[C@]12CCC(=O)CC1=CC=C1C2CC[C@@]2(C)C1CC[C@@]21CCC(=O)O1` (some centres undefined) [euspeclibcmpd726], for which the “Srxn1-GFP intensity median modified Z-score” value was 0.642.

For `CC(C)(O)[C@@H]1CC[C@](C)([C@H]2[C@@H](O)C[C@@]3(C)C4C[C@H](O[C@@H]5O[C@H](CO)[C@@H](O)[C@H](O)[C@H]5O)C5C(C)(C)[C@@H](O[C@@H]6OC[C@@H](O)[C@H](O)[C@H]6O)CC[C@@]56C[C@@]46CC[C@]23C)O1` (some centres undefined) [euspeclibcmpd1691], the “Srxn1-GFP intensity median modified Z-score” value was -0.304.

Take `Cc1[nH]c(C)c(Cl)c(=O)c1Cl` [euspeclibcmpd744]: the “Srxn1-GFP intensity median modified Z-score” value was 6.67 (active).

For the compound `COc1cc(OC)c2c(=O)cc(-c3ccccc3)oc2c1` [euspeclibcmpd1677], the “Srxn1-GFP intensity median modified Z-score” value was 0.503.

Consider `O=C(COC(=O)C12CC3CC(C1)CC(c1ccccc1)(C3)C2)Nc1ncc(C(F)(F)F)cc1Cl`, for which the “Srxn1-GFP intensity median modified Z-score” value is 1.42.

Regarding `O=C(O)CCCCC(=O)O` [euspeclibcmpd2456], the “Srxn1-GFP intensity median modified Z-score” value was 0.307.

For `CCC(C)[C@H]1O[C@]2(CC[C@@H]1C)C[C@@H]1C[C@@H](C/C=C(\C)[C@@H](OC3C[C@H](OC)C(O[C@H]4C[C@H](OC)[C@@H](O)[C@H](C)O4)[C@H](C)O3)[C@@H](C)/C=C/C=C3\CO[C@@H]4[C@H](O)C(C)=CC(C(=O)O1)[C@]34O)O2` (some centres undefined) [euspeclibcmpd982], the “Srxn1-GFP intensity median modified Z-score” value was 0.921.

Regarding `CC[C@H]1OC(=O)C(C)[C@@H](O[C@H]2C[C@@](C)(OC)[C@@H](O)[C@H](C)O2)[C@H](C)[C@@H](O[C@@H]2O[C@H](C)C[C@H](N(C)C)[C@H]2O)[C@](C)(O)CC(C)C(=O)C(C)[C@@H](O)[C@]1(C)O` (some centres undefined) [euspeclibcmpd2296], the “Srxn1-GFP intensity median modified Z-score” value is -0.138.

Turning to `CC(=O)O[C@H]1CC[C@]2(C)C3CC[C@@]4(C)C(CC5O[C@@]6(CCC(C)CO6)[C@@H](C)C54)C3CC[C@@H]2C1` (some centres undefined) [euspeclibcmpd1531], the “Srxn1-GFP intensity median modified Z-score” value was -0.369.

On to `CC(COc1ccccc1)N(CCCl)Cc1ccccc1` (centres undefined) [euspeclibcmpd203], for which the “Srxn1-GFP intensity median modified Z-score” value was 3.84 (active).

Consider `CCCCCN=C(N)NN=Cc1c[nH]c2ccc(OC)cc12` [euspeclibcmpd723], for which the “Srxn1-GFP intensity median modified Z-score” value is -0.285.

`CCCCCCCCCCCCCCCC[N+](C)(C)CCN(Cc1ccc(OC)cc1)c1ncccn1` [euspeclibcmpd626]: the “Srxn1-GFP intensity median modified Z-score” value is 1.67.

Regarding `CC(C)(C)NCC(O)COc1cccc2c1C[C@H](O)[C@H](O)C2` (some centres undefined) [euspeclibcmpd814], the “Srxn1-GFP intensity median modified Z-score” value is 0.0394.

Turning to `CCN(CC)C(=O)C1(c2ccccc2)CC1CN` (stereo not drawn) [euspeclibcmpd689], the “Srxn1-GFP intensity median modified Z-score” value is -0.729.

For `CC(CN(C)C)CN1c2ccccc2CCc2ccccc21` (centres undefined) [euspeclibcmpd531], the “Srxn1-GFP intensity median modified Z-score” value was 0.095.

Turning to `N#Cc1ccc(C(=O)NCCCCN2CCOCC2)cc1`, the “Srxn1-GFP intensity median modified Z-score” value was 0.374.

Consider `COc1ccc2cc1Oc1ccc(cc1)C[C@H]1c3c(cc4c(c3Oc3cc5c(cc3OC)CCN(C)[C@@H]5C2)OCO4)CCN1C` [euspeclibcmpd1270], for which the “Srxn1-GFP intensity median modified Z-score” value is 4.85 (active).

Consider `COc1cc(OC)c2c(c1Cl)OC1(C(=O)CC(=O)CC1C)C2=O` (centres undefined) [euspeclibcmpd1388], for which the “Srxn1-GFP intensity median modified Z-score” value was -0.00204.

As for `Clc1ccc(Cn2c(CN3CCCC3)nc3ccccc32)cc1` [euspeclibcmpd1234], the “Srxn1-GFP intensity median modified Z-score” value is -0.0615.

Regarding `[Cl][Ca][Cl]` [euspeclibcmpd2470], the “Srxn1-GFP intensity median modified Z-score” value was 1.27.

For the compound `O=C(OCc1cc([N+](=O)[O-])cc2c1OCOC2)C12CC3CC(CC(Br)(C3)C1)C2`, the “Srxn1-GFP intensity median modified Z-score” value is 1.38.

Regarding `CN[C@@H]1C(OC2[C@H](O[C@H]3[C@H](O)[C@@H](O)[C@H](N=C(N)N)[C@@H](O)[C@@H]3N=C(N)N)OC(C)[C@]2(O)CO)OC(CO)C(O)C1O` (some centres undefined) [euspeclibcmpd500], the “Srxn1-GFP intensity median modified Z-score” value was 0.194.

`O=C(OOC(=O)c1ccccc1)c1ccccc1` [euspeclibcmpd511]: the “Srxn1-GFP intensity median modified Z-score” value is -0.314.

Consider `C[C@H](CCC(=O)O)[C@H]1CCC2C3C(CC[C@@]21C)[C@@]1(C)CC[C@@H](O)C[C@H]1C[C@H]3O` (some centres undefined) [euspeclibcmpd2399], for which the “Srxn1-GFP intensity median modified Z-score” value is -0.395.

For the compound `Cc1ccccc1-n1cnnc1SCC(=O)c1ccc2c(c1)OCCO2`, the “Srxn1-GFP intensity median modified Z-score” value was 1.22.

Consider `C[N+](C)(C)CCOP(=O)(O)OP(=O)(O)OC[C@H]1OC(n2ccc(=N)[nH]c2=O)[C@H](O)[C@@H]1O` (some centres undefined) [euspeclibcmpd812], for which the “Srxn1-GFP intensity median modified Z-score” value is -0.665.

Take `CC=C(C1=CC(=O)C(OC)=C(OC)C1=O)c1ccccc1` [euspeclibcmpd1978]: the “Srxn1-GFP intensity median modified Z-score” value was -0.444.

Turning to `c1ccc2c(Cc3c[nH]c4ccccc34)c[nH]c2c1` [euspeclibcmpd2024], the “Srxn1-GFP intensity median modified Z-score” value is 18.3 (active).

For `COc1ccc(-c2cc(=O)c3c(O)c(OC)c(OC)c(OC)c3o2)cc1` [euspeclibcmpd2317], the “Srxn1-GFP intensity median modified Z-score” value was 0.184.

In the case of `NC1(C(=O)O)CCCC1` [euspeclibcmpd1759], the “Srxn1-GFP intensity median modified Z-score” value was -0.415.

As to `C[C@H]1[C@H](C)CC[C@]2(C(=O)O)CC[C@]3(C)C(=CCC4[C@@]5(C)C[C@@H](O)[C@H](O)[C@@](C)(CO)C5[C@H](O)C[C@]43C)[C@H]12` (some centres undefined) [euspeclibcmpd1692], the “Srxn1-GFP intensity median modified Z-score” value is -0.252.
